Experimental data from PubChem BioAssay.
Values joined by “and” are separate entries in the source; they are usually repeats but may differ in a detail not shown here. Equal entries are not always repeated. Active and inactive are the calls of the source. Unless noted, how the calls were made is not given here.

Columns and labels:
[1] = system: Wnt5a (protein binding on small-molecule microarray); assay: small molecules binding Wnt5a protein – biophysical, small-molecule microarray, 635/667 nm fluorescence, primary screen (AID 1142); settings: 635 nm fluorescence, higher = more signal;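 further: fluorescence read at 667 nm with signal to noise per printed feature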
[2] = ATP-based viability of Huh7 replicon cells – cell-based, CellTiter-Glo luminescence, basal, 48 h, cytotoxicity control for HCV replication inhibitor project, primary screen (AID 1143); settings: Huh7 HCV replicon, CellTiter-Glo luminescence, 48 h, higher = more signal, called active from +8 up or from −8 down unless noted;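 further: Huh7 hepatoma cells carrying a hepatitis C replication reporter with no stimulus; test concentration not given here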
[3] = Pseudomonas biofilm growth suppression – PAO1 strain, BacTiter-Glo luminescence, LB-PBS, primary screen (AID 1144); settings: P. aeruginosa PAO1 biofilm, 12 h, higher = more signal
[4] = basal CRE-LacZ reporter activity in PC12 – cell-based, unstimulated, primary screen (AID 1145); settings: no forskolin, luminescence, 4.5 h; higher = more signal, called active from +8 up or from −8 down unless noted
[5] = forskolin-driven CRE-LacZ activity in PC12 – cell-based, CRE-LacZ reporter, forskolin-stimulated, primary screen (AID 1146); settings: luminescence, 4.5 h; higher = more signal, called active from +8 up or from −8 down unless noted;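 further: PC12 cells with 6xCRE LacZ reporter stimulated by forskolin 10 µM; beta-galactosidase reporter signal reflecting CREB driven transcription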
[6] = molecular target: Streptavidin (Streptomyces avidinii) (UniProt P22629); assay: compounds binding control protein streptavidin – biophysical, small-molecule microarray, 635/667 nm fluorescence, artefact control for SMM compound annotation, primary screen (AID 1147); settings: higher = more signal;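 further: signal reflects streptavidin binding to arrayed compounds as a control protein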
[7] = probe aInhba binding on compound microarray – biochemical, small-molecule microarray, 635/667 nm fluorescence, primary screen (AID 1148); settings: higher = more signal; small-molecule microarray, probe aInhba, fluorescence unless noted;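 further: score merges 667nm spot fluorescence with signal-to-noise for antibody binding to printed compounds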
Torsin-1A (Homo sapiens) [8] = molecular target: Torsin-1A (Homo sapiens) (UniProt O14656); assay: TOR1A wild-type binding on microarray – cell lysate, small-molecule microarray, lysate, 635/667 nm, primary screen (AID 1149); settings: COS7 hTOR1A-WT lysate, 635 nm fluorescence, higher = more signal
Torsin-1A (Homo sapiens) [9] = molecular target: Torsin-1A (Homo sapiens) (UniProt O14656); assay: torsin A mutant lysate binding on microarrays – cell lysate, small-molecule microarray, COS7 lysate, 635/667 nm fluorescence, primary screen (AID 1150); settings: COS7 hTOR1A mutant lysate, 635 nm fluorescence, higher = more signal;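 further: score pools 667 nm emission and signal to noise measuring lysate protein binding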
[10] = system: Sonic hedgehog protein (Shh); assay: Sonic hedgehog microarray binding compounds – biochemical, small-molecule microarray, 635/667 nm fluorescence, primary screen (AID 1151); settings: 635 nm fluorescence, higher = more signal;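 further: Shh protein binding to compounds spotted on small-molecule microarray slides; score combines spot fluorescence intensity with signal-to-noise across triplicate slides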
[11] = optical density shifts of acrAB sulA E. coli – strain DRC41, OD650, 48 h, E. coli filamentation inducer project, primary screen (AID 1152); settings: higher = more signal, called active from +8 up or from −8 down unless noted;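 further: E. coli MC1000 strain DRC41 lacking acrAB efflux pump and sulA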
[12] = probe aLefty1 binding on compound microarray – biochemical, small-molecule microarray, 635/667 nm fluorescence, primary screen (AID 1153); settings: higher = more signal; small-molecule microarray, probe aLefty1, fluorescence unless noted;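 further: score merges spot fluorescence with signal-to-noise ratio from the scanned slide images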
[13] = plasmodial surface anion channel blockers, osmotic lysis – cell-based, P. falciparum Indochina, OD700, 1 h, primary screen (AID 1154); settings: P. falciparum Indochina infected RBC osmotic lysis; higher = more signal, called active from +8 up or from −8 down unless noted
[14] = plasmodial surface anion channel blockers, osmotic lysis – cell-based, P. falciparum Indochina, OD700, 2 h, primary screen (AID 1155);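 further: lysis reports solute entry through the parasite surface anion channel PSAC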; settings: P. falciparum Indochina infected erythrocytes; higher = more signal, called active from +8 up or from −8 down unless noted
[15] = changes in parasitized red cell lysis, either direction – P. falciparum Indochina, OD700, 3 h, PSAC antagonist project, primary screen (AID 1156); settings: P. falciparum-infected erythrocytes, osmotic lysis; higher = more signal, called active from +8 up or from −8 down unless noted
[16] = plasmodial surface anion channel blockers, osmotic lysis – cell-based, P. falciparum Indochina, OD700, 18 h, primary screen (AID 1157); settings: P. falciparum Indochina infected erythrocytes, osmotic lysis OD700, 18 h; higher = more signal, called active from +8 up or from −8 down unless noted
[17] = S6 kinase pathway phospho-S6 level changes – cell-based, A549, cytoblot, luminescence, serum-stimulated, primary screen (AID 1158); settings: 5 h, higher = more signal;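 further: serum-stimulated A549 lung adenocarcinoma cells; signal is phosphorylated S6 detected by cytoblot immunostaining with HRP secondary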
[18] = molecular target: NADPH oxidase 2 (Homo sapiens) (UniProt P04839); assay: compounds shifting NOX2 Amplex Red fluorescence – cell-based, HEK293-NOX2, PMA-stimulated, NOX inhibitor project, primary screen (AID 1159); settings: 45 min; higher = more signal, called active from +8 up or from −8 down unless noted; further: test concentration not given here
[19] = molecular target: NADPH oxidase 4 (Homo sapiens) (UniProt Q9NPH5); assay: compounds shifting NOX4 Amplex Red fluorescence – cell-based, HEK293-NOX4, tetracycline-induced, NOX inhibitor project, primary screen (AID 1160); settings: HEK293-NOX4, Amplex Red H2O2 fluorescence, 45 min; higher = more signal, called active from +8 up or from −8 down unless noted
[20] = molecular target: NADPH oxidase 5 (Homo sapiens) (UniProt Q96PH1); assay: compounds shifting NOX5 Amplex Red fluorescence – cell-based, HEK293-NOX5, NOX inhibitor project, primary screen (AID 1161); settings: HEK293-NOX5, ionomycin, 45 min, higher = more signal
Chain of NADPH oxidase 5 (Homo sapiens) (Q96PH1 whole entry, looked up): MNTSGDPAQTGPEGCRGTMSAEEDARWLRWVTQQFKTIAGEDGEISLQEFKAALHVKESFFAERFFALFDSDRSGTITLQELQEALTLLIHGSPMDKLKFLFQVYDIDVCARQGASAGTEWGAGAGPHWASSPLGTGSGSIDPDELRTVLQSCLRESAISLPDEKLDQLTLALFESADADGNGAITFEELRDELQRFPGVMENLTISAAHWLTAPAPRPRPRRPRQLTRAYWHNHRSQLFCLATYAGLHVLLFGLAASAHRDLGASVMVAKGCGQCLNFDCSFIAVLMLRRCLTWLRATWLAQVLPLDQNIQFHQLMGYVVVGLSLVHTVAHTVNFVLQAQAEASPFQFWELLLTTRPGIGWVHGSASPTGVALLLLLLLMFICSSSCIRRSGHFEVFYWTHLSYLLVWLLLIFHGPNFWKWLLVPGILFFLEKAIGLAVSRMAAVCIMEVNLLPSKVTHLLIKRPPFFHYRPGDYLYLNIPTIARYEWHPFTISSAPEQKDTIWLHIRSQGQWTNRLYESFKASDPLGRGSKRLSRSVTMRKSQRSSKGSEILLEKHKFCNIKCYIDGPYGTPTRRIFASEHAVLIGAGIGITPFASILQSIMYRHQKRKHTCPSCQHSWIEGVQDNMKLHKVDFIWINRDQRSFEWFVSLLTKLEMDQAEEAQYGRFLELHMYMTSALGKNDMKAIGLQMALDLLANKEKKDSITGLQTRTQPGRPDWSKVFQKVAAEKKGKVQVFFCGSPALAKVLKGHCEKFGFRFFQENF

Chain of NADPH oxidase 4 (Homo sapiens) (Q9NPH5 whole entry, looked up): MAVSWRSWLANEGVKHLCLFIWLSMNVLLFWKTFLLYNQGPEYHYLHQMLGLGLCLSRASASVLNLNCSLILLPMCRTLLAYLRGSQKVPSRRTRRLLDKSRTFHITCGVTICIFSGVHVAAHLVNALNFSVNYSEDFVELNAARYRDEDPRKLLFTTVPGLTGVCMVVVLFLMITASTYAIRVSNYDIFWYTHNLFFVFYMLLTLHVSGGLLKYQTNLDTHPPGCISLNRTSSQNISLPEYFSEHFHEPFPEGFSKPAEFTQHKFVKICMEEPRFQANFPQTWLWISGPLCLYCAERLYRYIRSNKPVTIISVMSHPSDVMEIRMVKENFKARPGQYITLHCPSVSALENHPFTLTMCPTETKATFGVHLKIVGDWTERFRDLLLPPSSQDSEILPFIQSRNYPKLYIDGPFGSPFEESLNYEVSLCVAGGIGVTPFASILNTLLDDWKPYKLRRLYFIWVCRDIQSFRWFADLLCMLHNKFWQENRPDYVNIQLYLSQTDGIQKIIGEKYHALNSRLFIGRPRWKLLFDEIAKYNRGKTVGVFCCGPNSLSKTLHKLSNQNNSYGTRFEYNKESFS
Chain of Torsin-1A (Homo sapiens) (O14656 whole entry, looked up): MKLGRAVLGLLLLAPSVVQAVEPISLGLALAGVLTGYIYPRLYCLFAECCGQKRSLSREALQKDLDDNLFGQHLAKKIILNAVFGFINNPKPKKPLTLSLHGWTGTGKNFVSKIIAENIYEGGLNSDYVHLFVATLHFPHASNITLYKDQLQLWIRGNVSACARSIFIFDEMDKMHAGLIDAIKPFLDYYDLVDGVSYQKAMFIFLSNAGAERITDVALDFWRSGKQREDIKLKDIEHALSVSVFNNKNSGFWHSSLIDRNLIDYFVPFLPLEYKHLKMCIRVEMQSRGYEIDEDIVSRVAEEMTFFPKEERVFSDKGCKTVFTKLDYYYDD
Chain of NADPH oxidase 2 (Homo sapiens) (P04839 whole entry, looked up): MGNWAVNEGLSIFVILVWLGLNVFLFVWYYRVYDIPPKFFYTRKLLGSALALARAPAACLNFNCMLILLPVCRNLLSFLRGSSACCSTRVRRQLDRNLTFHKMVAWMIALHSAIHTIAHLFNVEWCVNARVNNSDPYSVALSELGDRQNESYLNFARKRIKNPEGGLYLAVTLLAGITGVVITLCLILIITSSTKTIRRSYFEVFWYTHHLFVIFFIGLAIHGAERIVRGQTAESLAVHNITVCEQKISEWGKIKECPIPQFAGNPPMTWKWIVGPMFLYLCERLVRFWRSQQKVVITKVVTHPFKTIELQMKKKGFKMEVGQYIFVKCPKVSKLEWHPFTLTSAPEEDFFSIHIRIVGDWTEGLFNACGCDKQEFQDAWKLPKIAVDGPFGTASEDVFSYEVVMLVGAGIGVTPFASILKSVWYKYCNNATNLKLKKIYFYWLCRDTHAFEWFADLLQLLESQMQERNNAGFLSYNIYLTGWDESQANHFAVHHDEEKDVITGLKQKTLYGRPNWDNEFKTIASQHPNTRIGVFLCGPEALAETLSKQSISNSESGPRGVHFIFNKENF
Chain of Streptavidin (Streptomyces avidinii) (P22629 whole entry, looked up): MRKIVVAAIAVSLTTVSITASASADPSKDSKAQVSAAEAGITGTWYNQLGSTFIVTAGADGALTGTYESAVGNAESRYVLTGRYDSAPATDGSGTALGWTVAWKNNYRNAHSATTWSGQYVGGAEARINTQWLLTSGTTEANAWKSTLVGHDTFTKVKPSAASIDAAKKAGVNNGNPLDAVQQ

SMILES	composite z-score [1]	z-score [2]	z-score [3]	z-score [4]	z-score [5]	composite z-score [6]	composite z-score [7]	composite z-score (Torsin-1A (Homo sapiens) [8])	composite z-score (Torsin-1A (Homo sapiens) [9])	composite z-score [10]	z-score [11]	composite z-score [12]	z-score [13]	z-score [14]	z-score [15]	z-score [16]	z-score [17]	z-score [18]	z-score [19]	z-score [20]
COC(=O)[C@@]1(Cc2ccccc2)[C@H]2c3cc(C(=O)N(C)C)n(C)c3C[C@H]2CN1C(=O)c1ccccc1	0.253	-0.782 (inactive)	0.323 (inactive)	0.194 (inactive)	0.189 (inactive)	1.78	0.0091	0.0264	1.51	-0.916	-0.741 (inactive)	0.113	1.24 (inactive)	0.373 (inactive)	0.747 (inactive)	0.617 (inactive)	0.553	0.294 (inactive)	-0.0833 (inactive)	-2.5
OCc1ccc(C2=CC(C3CC3)N(Cc3sc4ccccc4c3Cl)CC2)cc1 (stereo not given)	0.074	-3.22 (inactive)	-0.259 (inactive)	7.14 (inactive)	-2.05 (inactive)	0.337	0.0028	0.771	0.679	1.65	-2 (inactive)	0.0253	13.6 (active)	2.7 (inactive)	0.258 (inactive)	1.51 (inactive)	-0.627	0.703 (inactive)	-1.07 (inactive)	-1.55
OCc1ccc(C2=CC(c3cccs3)N(Cc3cccc(OC(F)(F)F)c3)CC2)cc1 (stereo not given)	0.136	-4.06 (inactive)	1.28 (inactive)	1.54 (inactive)	-0.162 (inactive)	-0.0232	-0.0719	0.761	1.16	1.05	-0.915 (inactive)	-0.148	3.92 (inactive)	1.2 (inactive)	-0.18 (inactive)	0.822 (inactive)	-0.0923	0.655 (inactive)	-0.666 (inactive)	-1.38
CC1N(P(=O)(c2ccccc2)c2ccccc2)CC(O)(c2ccccc2)CC12CC2 (stereo not given)	-0.025 and -0.0606	-0.601 (inactive) and -2.65 (inactive)	0.693 (inactive) and 0.00162 (inactive)	0.0075 (inactive) and -0.179 (inactive)	0.84 (inactive) and 0.498 (inactive)	-0.586 and 0.107	-0.0589 and 0.475	-1.12 and -0.311	0.699 and 0.319	-0.649 and -1.4	-1.36 (inactive) and -1.82 (inactive)	-0.103 and 0.607	0.232 (inactive) and 0.667 (inactive)	-0.0745 (inactive)	0.716 (inactive) and 0.248 (inactive)	0.593 (inactive) and 0.642 (inactive)	-0.259 and -0.209	-0.427 (inactive) and -1.04 (inactive)	-1.52 (inactive) and -0.626 (inactive)	-3.13 and -2.02
CCc1cc2c(nc1CC)CCN(CCC(C)=NOC)C2	0.148	-0.295 (inactive)	-1.01 (inactive)	1.82 (inactive)	-0.26 (inactive)	0.496	-0.0645	1.23	1.57	1.05	-1.88 (inactive)	0.393	1.69 (inactive)	1.29 (inactive)	0.194 (inactive)	0.612 (inactive)	0.481	-0.0413 (inactive)	-1.48 (inactive)	1.13
CCOC(=O)[C@H]1CC=C2C(=O)Oc3ccc(Br)cc3[C@@H]21	-0.707	-0.87 (inactive)	-0.301 (inactive)	0.0331 (inactive)	34.1 (active)	0.307	-0.128	0.0083	0.127	-0.968	-0.704 (inactive)	0.035	1.79 (inactive)	1.03 (inactive)	-0.0107 (inactive)	0.756 (inactive)	-0.747	-0.0356 (inactive)	-1.75 (inactive)	-0.445
CCCc1cc2c(n1Cc1ccco1)C(C)C1CN(C(=O)c3ccccc3)C(C)(C(=O)OC)C21 (stereo not given)	0.326	-2.79 (inactive)	0.666 (inactive)	0.394 (inactive)	0.718 (inactive)	1	0.173	0.556	0.944	0.357	-2.11 (inactive)	0.439	5.21 (inactive)	0.63 (inactive)	0.952 (inactive)	0.495 (inactive)	-0.11	-1.61 (inactive)	-6.73 (inactive)	-3.84
CN1CCc2nc(CO)c(CO)cc2C1	0.233	-0.0958 (inactive)	0.424 (inactive)	1.37 (inactive)	-0.0826 (inactive)	0.0991	0.0442	-0.0701	0.557	0.424	0.0958 (inactive)	0.0504	0.297 (inactive)	0.538 (inactive)	-0.508 (inactive)	0.101 (inactive)	-0.121	1.62 (inactive)	-1.25 (inactive)	-0.795
